# HCMV inh: inhibitors of human cytomegalovirus; AID 1259415; HFF cells, HCMV-luciferase reporter, 72 h; stronger effect = lower value; activity change, negative = inhibition, % at 57.5 µM; hit rate 4.5% among 410,000; in the data active = activity change below about -60%; inconclusive = no clear call, values can overlap the other calls; inactive = above about -39%; also: % is scaled to controls: 0 for no effect and ±100 for the full control effect
#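 Inhibition of viral replication was scored as loss of reporter luminescence in HFFs infected with HCMV-luciferase (MOI 1 PFU/cell) for 72 h; compounds tested at 2 doses, normalized to buffer and Salinomycin controls.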
# Pf growth 48h: inhibits P. falciparum growth in the first generation, 48 h; P. falciparum luciferase growth in erythrocytes, 48 h; Potency, µM (series often up to 28.7 µM), for inactives: at the top dose activity change, negative = inhibition, actives largely listed as inhibitors; hit rate 5.9% among 310,000; AID 504832; also: potency is read from the fitted curve at half-maximal effect; % is scaled to controls: 0 for no effect and ±100 for the full control effect
#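 Here the parasites carry a stable luciferase gene and grow inside erythrocytes in Albumax-based RPMI medium with compound for one erythrocytic cycle. Activity is scored as loss of luminescent signal.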
# Sm TGR inh: blocks Schistosoma mansoni thioredoxin glutathione reductase. hit rate 3% among 360,000. Potency, µM (highest dose often 114 µM), inactives show at the highest dose activity change, negative = inhibition, usual class: inhibitors. purified TGR, DTNB reduction, TNB absorbance 405 nm. Q962Y6. AID 485364; also: potency is read from the fitted curve at half-maximal effect; % is scaled to controls: 0 for no effect and ±100 for the full control effect; nearly all actives have a fitted effect of over 60% in size
#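 First, TGR (20 nM dispensed) and NADPH were mixed with compound. Second, a 15 min room-temperature incubation followed. Third, further NADPH and then DTNB were added to start the reaction. Finally, TNB absorbance was monitored kinetically.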
# HCV inhibitor: HCV inhibition; Huh7.5.1 HCVcc-Cre infection, luciferase reporter, 44 h; Potency, µM (titrated, usually from 41.8 µM), for the others: top-dose activity change, negative = inhibition, most hits filed as inhibitors; hit rate 3.4% among 340,000; also: potency is read from the fitted curve at half-maximal effect; % is scaled to controls: 0 for no effect and ±100 for the full control effect
#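 Compounds are dispensed onto cells plated 4 h earlier at 1,000 per well, with HCVcc-Cre virus (about 0.5 moi) added next. Following 44 h of culture, luminescent signal is measured for 15 sec after 15 min with substrate at room temperature.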
# Pf growth 96h: P. falciparum growth inhibition at 96 hour, primary screen for plastid delayed-death inhibitors; P. falciparum luciferase reporter growth, 96 h; Potency, µM (titrated, usually from 28.7 µM), for the others: at the highest dose activity change, negative = inhibition, usual class: inhibitors; hit rate 6.9% among 320,000; also: potency is read from the fitted curve at half-maximal effect; % is scaled to controls: 0 for no effect and ±100 for the full control effect
#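 Luminescence readout: decreased luciferase signal marks inhibited growth of reporter-expressing P. falciparum in infected red cells (2% hematocrit, 0.05% parasitemia final), exposed to compound two generations (96 h, 37 C, 5% CO2).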
# SARS PLP yeast: inhibitors of SARS-CoV papain-like protease in yeast; S. cerevisiae expressing SARS-CoV PLpro, growth rescue; Potency, µM (highest dose often 32.9 µM), inactives show at the highest dose activity, positive = growth rescue, hits mostly activators; hit rate 0.19% among 330,000; AID 485353; calls by dose curve; also: potency is read from the fitted curve at half-maximal effect; 0% is about no effect; nearly all actives have a fitted effect of over 55% in size
# Active calls of the source: *; i = inactive; ? = inconclusive; . = no result shown; ! = a repeat was not active; [ ] = remark or other dose. Hits are enriched below; roughly 15% of the tested compounds scored in any of these assays. Unless noted, calls follow the shape of the dose curve; as a rule, active = well fitted curve in the direction sought with a large enough effect; inconclusive = small, poorly fitted or top-dose-only effect, or another doubt; inactive = no such curve, though single readings can be large; an effect the other way counts as inactive or inconclusive.
SMILES,HCMV inh,Pf growth 48h,Sm TGR inh,HCV inhibitor,Pf growth 96h,SARS PLP yeast
COc1cccc(C(=O)O[C@@H]2[C@H](Cc3ccccc3)NS(=O)(=O)[C@H]3C[C@@H]4C=C[C@]23O4)c1,-34,?,-12%,0%,?,-2%
COc1cccc(NC(=O)CCNC(=O)N2CC(=O)Nc3ccccc32)c1,22,6%,-22%,14%,?,3%
COc1ccc2[nH]c(=O)c(CN(C(C)=O)c3cc(C)ccc3C)cc2c1,21,.,.,.,.,.
CCN=c1scc(C)n1/N=C/c1cc(Br)c(O)c(Br)c1,?,?,?,-17%,?,-3%
O=S(=O)(NCC(O)COCc1ccco1)c1cccs1 (stereo unspecified),57,12%,13µM*,7%,-11%,6%
CCOC(=O)C1(C)NC(c2cccs2)C2C(=O)N(c3ccc(C)cc3)C(=O)C21 (stereo unspecified),-6,-7%,-5%,5%,-42%[5.75 µM],3%
CCN1/C(=C/C=C/C2=[N+](CC)c3ccccc3C2(C)C)C(C)(C)c2ccccc21,-99*,.,.,.,.,.
Cc1nc2c(Br)cc(Br)cc2c(=O)n1-c1ccccc1NC1OCC(O)C(O)C1O (stereo unspecified),-77*,.,.,-24%,.,.
CCc1c(C)nc(N)nc1N1N=C1SCC#N,21,.,-6%,-1%,-8%,-10%
COC(=O)c1ccccc1NC(=O)N1CCC(N2CCN(Cc3ccc(F)cc3)C(=O)C2=O)CC1,5,.,-5%,.,.,.
Cc1cccc(N2CCN(C(=O)c3ccc(CNc4c(N5CCC(C)CC5)c(=O)c4=O)cc3)CC2C)c1 (stereo unspecified),-60*,?,-13%,?,?,0%
CC1CCC2C(C)C(=O)OC3OC4(C)CCC1C32OO4 (stereo unspecified),38,0.0033µM*,3%,-1%,16%,-2%
CC1CC1C(=O)OCC(=O)N(C)c1c(N)n(Cc2ccccc2)c(=O)[nH]c1=O (stereo unspecified),-21,41%,-1%,-4%,-7%,3%
CC(CCc1ccccc1)NC(=O)c1ccccc1Cl (stereo unspecified),56,?,-10%,15%,9.3µM*,4%
CC(C)C(=O)NC(Oc1ccccc1Cl)C(Cl)(Cl)Cl (stereo unspecified),-37,-2%,25µM*,3%,13%,1%
COc1ccc(C2c3c(-c4ccccc4O)n[nH]c3C(=O)N2Cc2ccco2)cc1 (stereo unspecified),?,?,-7%,-26%,9.3µM*,3%
CC(C)(CC(=O)O)CC(=O)NNc1ncccc1C#N,4,4.1µM*,10%,8%,-12%,-1%
CCCOc1cccc(C2c3c(-c4ccccc4O)n[nH]c3C(=O)N2Cc2ccco2)c1 (stereo unspecified),-72*,.,14%,.,.,.
Cc1ccc(N2CCN(C(=O)c3c(C)oc4ncnc(N5CCCCC5)c34)CC2)c(C)c1,-7,.,-3%,.,.,.
CCCCCc1ccc(OCCCC[n+]2ccc(C)cc2)c(CCCCC)c1,-100*,0.47µM*,-12%,6.3µM*,39%,-6%
O=C1C(=O)N(CCN2CCOCC2)C(c2ccccn2)/C1=C(/O)c1ccc(F)cc1 (stereo unspecified),-21,?,28µM*,14%,?,2%
c1ccc2sc(Sc3ncnc4sccc34)nc2c1,155,1.9µM*,-7%,12%,0.74µM*,3%
COc1ccc(-c2cn(-c3ccc(C)cc3C)c(=O)[nH]2)cc1OC,-31,10%,11µM*,11µM*,?,-9%
CCCCCCC(O)(c1ccccc1)C(CN1CCOCC1)c1ccccc1 (stereo unspecified),-76*,3.3µM*,0%,?,3%,-1%
CCOC(=O)c1cc(-c2ccc(C)o2)nn1CCC#N,44,?,18µM*,-12%,12µM*,6%
SMILES,HCMV inh,Pf growth 48h,Sm TGR inh,HCV inhibitor,Pf growth 96h,SARS PLP yeast
O=C(COCc1cc(-c2ccco2)on1)Nc1cccc(O)c1,0,.,3%,.,.,.
CCCCCCc1ccc(N2C[C@H](Cc3ccccc3)[C@@H](CC(=O)NCc3ccc(OC)cc3)C2=O)cc1,179,-63%,-17%,2.8µM*,?,2%
O=C(O)c1cccnc1SC1CC(=O)N(c2ccc(OC(F)F)cc2)C1=O (stereo unspecified),9,4%,45µM*,17%,4%,0%
c1ccc(N2CCN(c3nc4ccccc4n4cnnc34)CC2)cc1,-38,.,4%,-13%,4.1µM*,3%
O=C1CCN(C(=O)c2cccs2)c2ccccc21,-15,4%,6%,2%,-13%,-1%
O=c1c2ccccc2[se]n1-c1ccccc1,-67*,?,?,-4%[8.37 µM],?,-76%
Cc1ccc(S(=O)(=O)N2CCC(CN3C(=O)c4cccc5cccc(c45)C3=O)CC2)cc1,-17,?,3%,?,?,1%
Cc1cc(C)c2nc(SCC(=O)NC(=O)c3cccn3C)cc(C)c2c1,7,-14%,-14%,-12%,-13%,-2%
O=C(N=c1ccn(-c2nc3ccccc3nc2NS(=O)(=O)c2ccccc2)cc1)c1cccs1,-12,20%,-10%,2%,?,6%
CCC(=O)Nc1ccc(NC(=O)c2cc3ccccc3o2)c(OC)c1,115,79%,0%,?,12%,-3%
C[n+]1ccccc1COc1ccc(C(C)(C)C)cc1,?,?,4%,?,0.37µM*,2%
COc1cccc(C2c3[nH]c4ccccc4c3C[C@H]3C(=O)N(CCCCCO)CC(=O)N23)c1 (stereo partly specified),85,?,4%,-13%,?,1%
CCOc1ccc(N2C(=O)CC(SCc3nc4ccccc4[nH]3)C2=O)cc1 (stereo unspecified),10,?,45µM*,-6%,?,-7%
CCC(C)N(NC(C)=O)c1nc(Cl)nc(NC(C)C)n1 (stereo unspecified),25,2.1µM*,-4%,1%,?,-5%
Cc1ccc(S(=O)(=O)CCC(=O)c2cccc([N+](=O)[O-])c2)cc1,-12,6%,?,?,33%,-24%
CCC(C)(C)c1ccc(OCCCC[n+]2ccccc2)c(C(C)(C)CC)c1,-98*,2.1µM*,0%,?,-22%,-19%
Cc1cccc(NC(=O)CSCC(=O)Nc2cc(C(F)(F)F)ccc2N2CCOCC2)c1,17,.,.,.,.,.
COc1ccc(C2/C(=C(/O)c3ccc(Br)cc3)C(=O)C(=O)N2C)cc1 (stereo unspecified),-26,0%,0%,15%,0.93µM*,1%
Clc1ccc2c(N3CCOCC3)ccnc2c1,-37,9%,-10%,?,11%,-4%

# Source: PubChem BioAssay
